Laboratory results: PubChem BioAssay
Where “and” joins values, the source holds several entries; their conditions need not be identical. Identical values can stand only once. Calls of active or inactive are those of the source.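 The calls were made as follows, unless noted: active = compounds whose cell count with miR-34 switched on is under 0.7 times the count with it off; inactive = the rest.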

Assays:
[1] = liver-stage malaria parasite growth inhibition, primary screen, cell-based, HepG2, luciferase luminescence, HepG2 viability (AID 624349; in the data active = parasite load remaining mostly below about 12%, no sharp cut-off; inactive = mostly above about 10%;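 also: 100% = mean of DMSO negative control wells on the same plate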); conditions: P. berghei liver stage in HepG2, luciferase luminescence, concentration not given here; parasite load remaining: stronger effect = lower value; viability: measured here: HepG2 viability without parasites
[2] = sensitizers of A549 cells to miR-34 induction, primary screen, imaging, A549 dox-inducible miR-34, nuclei and caspase counts (AID 1347080); conditions: A549 miR-34 inducible, Hoechst nuclei count, 48 h
[3] = survival rescue of mitochondrial mutant cells in low glucose, primary screen, MELAS cybrids, Rieske KO mouse fibroblasts, CellTiter-Glo (AID 1508586;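 active = mean z-score across replicates of 1.96 or higher in either the MELAS or the Rieske mutant cell line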;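 also: z relative to plate mean and SD of compound and empty wells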)
[4] = viability rescue of complex I mutant cybrids, primary screen, cell-based, galactose medium, ATP luminescence (AID 1645843;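 active = z-score of at least 1.8 in each of two replicates, scored against plate mean and spread of sample wells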;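 also: positive z means more ATP and so rescue of galactose-driven cybrid death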); conditions: complex I mutant cybrid cells, 72 h, stronger effect = higher value
[5] = hESC survival regulators, cell-based (AID 493140; call rule not given here;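 also: cells exposed to compounds for four days before counting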); conditions: human embryonic stem cell survival screen; stronger effect = higher value
[6] = stronger effect = lower value, cell number ratio, induced over uninduced
[7] = measured here: relative caspase fold change +Dox/-Dox
[8] = measured here: total cells with miR-34 induction, stronger effect = lower value
[9] = measured here: total cells without miR-34 induction
[10] = MELAS cybrid survival, CellTiter-Glo 48 h, stronger effect = higher value
[11] = Rieske KO mouse fibroblast survival, CellTiter-Glo 72 h

SMILES | parasite load remaining [1] | viability [1] | fold change [2, 6] | fold change [2, 7] | cell count [2, 8] | cell count [2, 9] | z-score [3, 10] | z-score [3, 11] | z-score [4] | survival [5]
COC(=O)c1ccccc1O | 53.2% (inactive) | 98% | 0.851 (inactive) | 1.32 | 10100 | 11800 | -0.407 (inactive) | -0.367 | 0.47 (inactive) | –
CNC1(C)[C@H]2CC[C@H](C2)C1(C)C (stereo not given in full) | 95.3% (inactive) | 108% | 0.905 (inactive) | 1.29 | 9940 | 11000 | 0.54 (inactive) | -0.569 | 0.66 (inactive) | –
CC(=O)OC1C=C2C(Cl)=C[C@@H]3[C@H](CC[C@@]4(C)[C@H]3CC[C@]4(OC(C)=O)C(C)=O)[C@@]2(C)CC1 (stereo not given in full) | 9.03% (inactive) | 64% | 0.729 (inactive) | 1.61 | 7220 | 9910 | 0.137 (inactive) | 1.01 | 0.185 (inactive) | –
CCCCCCCCCCCCCCCC(=O)O[C@@H]1[C@@H](O)[C@@H](O)[C@@H](C(NC(=O)[C@@H]2C[C@@H](CCC)CN2C)C(C)Cl)O[C@@H]1SC (stereo not given in full) | 67.8% (inactive) | 204% | 0.867 (inactive) | 1.18 | 9340 | 10800 | 0.27 (inactive) | -0.444 | 0.11 (inactive) | –
CC1(C)C[C@H]1C(=O)N/C(=C\CCCCSC[C@@H](N)C(=O)O)C(=O)O | 23.2% (inactive) | 65% | 0.879 (inactive) | 0.978 | 9660 | 11000 | 0.461 (inactive) | 1.05 | 0.565 (inactive) | –
O=C(OC1CC2CC3C[C@@H](C1)N2CC3=O)c1c[nH]c2ccccc12 (stereo not given in full) | 57.9% (inactive) | 134% | 0.838 (inactive) | 1.48 | 8850 | 10600 | -0.0411 (inactive) | -0.329 | 1.09 (inactive) | –
C[N+](C)(C)[C@@H](Cc1c[nH]c(=S)[nH]1)C(=O)[O-] | 52.4% (inactive) | 234% | 0.872 (inactive) | 1.27 | 9810 | 11300 | -0.462 (inactive) | -0.623 | 0.805 (inactive) | –
CCC(=O)OCC(=O)[C@@]1(OC(=O)CC)[C@@H](C)C[C@H]2[C@@H]3CCC4=CC(=O)C=C[C@]4(C)C3(F)[C@@H](O)C[C@@]21C (stereo not given in full) | 19.5% (inactive) | 67% | 0.837 (inactive) | 1.41 | 6650 | 7940 | 0.189 (inactive) | 1.36 | 0.155 (inactive) | –
CCCCC(C)(O)C/C=C/[C@H]1[C@H](O)CC(=O)[C@@H]1CCCCCCC(=O)OC (stereo not given in full) | 25.9% (inactive) | 64% | 1.01 (inactive) and 0.901 (inactive) | 1.23 and 1.3 | 5920 and 9930 | 5880 and 11000 | -0.242 (inactive) and 0.112 (inactive) | -0.698 and -0.238 | 0.245 (inactive) | –
CC(=O)O[C@]1(C(C)=O)CC[C@H]2[C@@H]3C=C(Cl)C4=CC(=O)C5CC5[C@]4(C)[C@H]3CC[C@@]21C (stereo not given in full) | 65.7% (inactive) | 68.5% | 0.93 (inactive) | 0.98 | 8920 | 9590 | -0.145 (inactive) | 0.56 | – | 12.6 (inactive)
O=C(O)C=Cc1ccc(O)c(O)c1 | 59.8% (inactive) | 95.6% | 0.886 (inactive) and 0.85 (inactive) | 1.16 and 0.929 | 9150 and 8100 | 10300 and 9530 | -0.35 (inactive) | 0.227 | – | 7.75 (inactive)
COC(=O)Nc1nc2ccc(SC(C)C)cc2[nH]1 | 92.8% (inactive) | 74.8% | 0.996 (inactive) | 0.586 | 1650 | 1660 | -2.13 (inactive) | 1.04 | – | 0.5 (inactive)
C=CCOc1ccccc1OCC(O)CNC(C)C (stereo not given) | 73.5% (inactive) | 76.9% | 0.94 (inactive) | 0.727 | 9530 | 10100 | 0.73 (inactive) | 0.111 | – | 7.17 (inactive)
CC(=O)Nc1c(I)c(C(=O)N[C@H]2C(O)O[C@H](CO)[C@@H](O)[C@@H]2O)c(I)c(N(C)C(C)=O)c1I (stereo not given in full) | 113% (inactive) | 109% | 0.901 (inactive) | 1.22 | 9390 | 10400 | 0.559 (inactive) | 0.37 | – | –
CC[C@@]1([C@@H]2O[C@@H]([C@H]3O[C@@](O)(CO)[C@H](C)C[C@@H]3C)C[C@@H]2C)CC[C@H]([C@]2(C)CC[C@]3(C[C@H](O)[C@@H](C)[C@@H]([C@@H](C)[C@@H](OC)[C@H](C)C(=O)O)O3)O2)O1 (stereo in doubt) | -0.09% (active) | 93.8% | 0.901 (inactive) | 1.01 | 2780 | 3090 | -2.78 (inactive) | -1.77 | – | –
Cc1onc(-c2c(F)cccc2Cl)c1C(=O)N[C@@H]1C(=O)N2C(C(=O)O)C(C)(C)S[C@H]12 (stereo not given in full) | 131% (inactive) | 74.7% | 0.98 (inactive) | 0.516 | 9050 | 9240 | 0.325 (inactive) | 0.193 | – | 15.2 (inactive)
COc1cc(N)c(Cl)cc1C(=O)N[C@H]1CCN(CCCOc2ccc(F)cc2)C[C@H]1OC | 43.8% (inactive) | 91.1% | 0.886 (inactive) | 2.08 | 7400 | 8350 | -0.0533 (inactive) | 0.31 | – | –
CN/C(=C/[N+](=O)[O-])NCCSCc1csc(CN(C)C)n1 | 74.7% (inactive) | 97.8% | 0.889 (inactive) | 0.967 | 9080 | 10200 | 0.561 (inactive) | -0.45 | – | –
CNCC(O)c1ccc(OC(=O)C(C)(C)C)c(OC(=O)C(C)(C)C)c1 (stereo not given) | 97.5% (inactive) and 55.6% (inactive) | 100% and 75.1% | 0.893 (inactive) | 0.873 | 8640 | 9680 | -1.22 (inactive) | -0.55 | – | 4.83 (inactive)
COc1ccc2c(c1)N(C[C@H](C)CN(C)C)c1ccccc1S2 | 76.2% (inactive) | 87.8% | 0.88 (inactive) | 1.53 | 7810 | 8880 | -1.21 (inactive) | -0.494 | – | 1.83 (inactive)
CCOC1O[C@H]([C@@H](COCc2ccccc2)OCc2ccccc2)[C@H](OCc2ccccc2)[C@H]1O (stereo not given in full) | 66.9% (inactive) | 70.5% | 0.904 (inactive) | 0.887 | 8110 | 8970 | -0.366 (inactive) | 0.506 | – | –
CC(C)(C)NC[C@@H](O)COc1cccc2c1CCCC2=O | 94.5% (inactive) | 97% | 0.911 (inactive) | 1.14 | 9750 | 10700 | 0.547 (inactive) | 0.0254 | – | 6.25 (inactive)
CCCC(=O)Nc1ncnc2c1ncn2[C@@H]1O[C@@H]2OP(=O)(O)OC[C@H]2[C@H]1OC(=O)CCC | 71.6% (inactive) | 101% | 0.912 (inactive) | 1.18 | 9650 | 10600 | 0.66 (inactive) | 0.0496 | – | –
CC(=O)N[C@@H](CC(=O)N[C@H](CCC(=O)O)C(=O)O)C(=O)O | 91.6% (inactive) | 69.1% | 0.929 (inactive) | 1.02 | 9500 | 10200 | 0.603 (inactive) | 0.146 | – | –
CN(C)CC/C=C1\c2ccccc2CSc2ccccc21 | 36.7% (inactive) | 110% | 0.831 (inactive) | 1.19 | 6880 | 8280 | -0.0112 (inactive) | -0.183 | – | –
C=C1c2c(Cl)ccc(O)c2C(O)=C2C(=O)[C@]3(O)C(O)=C(C(N)=O)C(=O)[C@@H](N(C)C)[C@@H]3[C@@H](O)C12 (stereo not given in full) | 61.4% (inactive) | 104% | 0.684 (active) | 2.93 | 5870 | 8580 | -2.33 (inactive) | -2.53 | – | –
CC(C)(C)CC(C)(C)c1ccc(OCOCCOCCO)c(Cc2cc(C(C)(C)CC(C)(C)C)cc(Cc3cc(C(C)(C)CC(C)(C)C)ccc3OCOCCOCCO)c2OCOCCOCCO)c1 | 112% (inactive) | 98.8% | 0.877 (inactive) | 1.23 | 7920 | 9040 | -2.08 (inactive) | -1.21 | – | 1.75 (inactive)
CO[C@@H]1[C@@H](O[C@@H]2O[C@H](C)[C@@H](O[C@H]3C[C@@](C)(OC(=O)CC(C)C)[C@@H](O)[C@H](C)O3)[C@H](N(C)C)[C@H]2O)[C@@H](CC=O)C[C@@H](C)[C@@H](O)/C=C/C=C/C[C@@H](C)OC(=O)C[C@H]1OC(C)=O | 40.7% (inactive) | 45.1% | 0.924 (inactive) | 0.331 | 7880 | 8530 | -0.757 (inactive) | -0.227 | – | –
Cc1c(Cl)cccc1Nc1ncccc1C(=O)O | 71.2% (inactive) | 70.4% | 0.943 (inactive) | 0.763 | 9020 | 9560 | 0.72 (inactive) | 0.0323 | – | –
